# Laboratory results as given in the supplement of paper PMC10849652.
# The full data set covers some 7,900 targets. This sample favours those with a hit. About 0.6% of all pairs of compound and target were hits. A number with no mark means an inactive call.
# Assays:
# Experiment in all cases: log2 fold change, soluble protein after heating vs DMSO (PISA); higher = thermal stabilisation; K562 cells, 10 uM, 30 min; active = over 0.2 and 3.5 SD of the protein, either way, in both replicates (recomputed)
# bafetinib = compound: Cc1ccc(NC(=O)c2ccc(CN3CC[C@H](N(C)C)C3)c(C(F)(F)F)c2)cc1Nc1nccc(-c2cncnc2)n1 [bafetinib]
# How it was run: (§1)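 K562 cells at 2×10^6 cells/mL were given 10 μM compound for 30 min. Aliquots then went through 3 min of heating across 48°C-58°C, were pooled, and were extracted in PBS with 0.5% NP-40 at 4°C, and the supernatant after 21,000xg for 90 min was quantified by TMTpro 16plex LC-MS/MS with channel sums equalised. Thermal stability relative to control samples, from duplicates, is given as log2 fold change.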
# [1] = compound: Cc1cccc(CC(=O)N2CCc3c2ccc(-c2cn(C)c4ncnc(N)c24)c3F)n1
# How it was run: as §1
# nilotinib = compound: Cc1cn(-c2cc(NC(=O)c3ccc(C)c(Nc4nccc(-c5cccnc5)n4)c3)cc(C(F)(F)F)c2)cn1 [nilotinib]
# How it was run: as §1
# [2] = compound: Cc1nc(Nc2n[nH]c3c2CN(C(=O)N[C@H](CN(C)C)c2ccccc2)C3(C)C)c2sccc2n1
# How it was run: as §1
# dasatinib = compound: Cc1nc(Nc2ncc(C(=O)Nc3c(C)cccc3Cl)s2)cc(N2CCN(CCO)CC2)n1 [dasatinib]
# How it was run: as §1
# [3] = compound: Cc1ncc(-c2ccnc(Nc3ccc(S(C)(=O)=O)cc3)n2)n1C(C)C
# How it was run: as §1
# [4] = compound: Cn1cc(-c2ccc3c(c2)CCN3C(=O)Cc2cccc(C(F)(F)F)c2)c2c(N)ncnc21
# How it was run: as §1
# [5] = compound: Cn1cc(-c2ccc3nnc(C(F)(F)c4ccc5ncccc5c4)n3n2)cn1
# How it was run: as §1
# tipifarnib = compound: Cn1cncc1[C@@](N)(c1ccc(Cl)cc1)c1ccc2c(c1)c(-c1cccc(Cl)c1)cc(=O)n2C [tipifarnib]
# How it was run: as §1
# mubritinib = compound: FC(F)(F)c1ccc(/C=C/c2nc(COc3ccc(CCCCn4ccnn4)cc3)co2)cc1 [mubritinib]
# How it was run: as §1
# [6] = compound: NC(=O)Nc1cc(-c2cccc(F)c2)sc1C(=O)N[C@H]1CCCNC1
# How it was run: as §1
# [7] = compound: NC(=O)c1cnc(N[C@@H]2CCCC[C@@H]2N)nc1Nc1cccc(-n2nccn2)c1
# How it was run: as §1
# [8] = compound: NC1(c2ccc(-c3nc4ccn5c(=O)[nH]nc5c4cc3-c3ccccc3)cc2)CCC1
# How it was run: as §1
# [9] = compound: NCC(=O)Nc1ccc(-n2nc(C(F)(F)F)cc2-c2ccc3c(ccc4ccccc43)c2)cc1
# How it was run: as §1
# entinostat = compound: Nc1ccccc1NC(=O)c1ccc(CNC(=O)OCc2cccnc2)cc1 [entinostat]
# How it was run: as §1
# vorinostat = compound: O=C(CCCCCCC(=O)Nc1ccccc1)NO [vorinostat]
# How it was run: as §1
# citarinostat = compound: O=C(CCCCCCNC(=O)c1cnc(N(c2ccccc2)c2ccccc2Cl)nc1)NO [citarinostat]
# How it was run: as §1
# silmitasertib = compound: O=C(O)c1ccc2c(c1)nc(Nc1cccc(Cl)c1)c1ccncc12 [silmitasertib]
# How it was run: as §1
# [10] = compound: O=C1NC(=O)C(c2cnc3ccccn23)=C1c1cn2c3c(cc(F)cc13)CN(C(=O)N1CCCCC1)CC2
# How it was run: as §1
# [11] = compound: c1cc(OCCN2CCCCC2)cc(-c2n[nH]c3ccc(-c4nnc[nH]4)cc23)c1
# How it was run: as §1
# Sequence of UniProt Q96RE7 (Q96RE7 whole entry, looked up): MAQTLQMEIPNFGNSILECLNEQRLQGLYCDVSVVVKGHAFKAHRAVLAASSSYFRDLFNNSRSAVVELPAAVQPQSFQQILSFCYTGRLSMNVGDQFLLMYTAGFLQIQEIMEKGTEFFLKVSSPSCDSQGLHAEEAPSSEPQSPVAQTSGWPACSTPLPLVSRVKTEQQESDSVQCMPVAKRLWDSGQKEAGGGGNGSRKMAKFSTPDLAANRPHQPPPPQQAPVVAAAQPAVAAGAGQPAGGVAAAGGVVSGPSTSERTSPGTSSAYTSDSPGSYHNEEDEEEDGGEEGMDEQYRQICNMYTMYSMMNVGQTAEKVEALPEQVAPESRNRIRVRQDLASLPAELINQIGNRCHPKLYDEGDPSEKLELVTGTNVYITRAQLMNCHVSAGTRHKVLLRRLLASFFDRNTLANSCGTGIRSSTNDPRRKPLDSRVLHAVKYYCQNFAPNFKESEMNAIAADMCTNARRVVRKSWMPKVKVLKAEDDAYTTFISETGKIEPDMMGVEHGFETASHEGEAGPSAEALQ
# Sequence of UniProt Q9BZF1 (Q9BZF1 whole entry, looked up): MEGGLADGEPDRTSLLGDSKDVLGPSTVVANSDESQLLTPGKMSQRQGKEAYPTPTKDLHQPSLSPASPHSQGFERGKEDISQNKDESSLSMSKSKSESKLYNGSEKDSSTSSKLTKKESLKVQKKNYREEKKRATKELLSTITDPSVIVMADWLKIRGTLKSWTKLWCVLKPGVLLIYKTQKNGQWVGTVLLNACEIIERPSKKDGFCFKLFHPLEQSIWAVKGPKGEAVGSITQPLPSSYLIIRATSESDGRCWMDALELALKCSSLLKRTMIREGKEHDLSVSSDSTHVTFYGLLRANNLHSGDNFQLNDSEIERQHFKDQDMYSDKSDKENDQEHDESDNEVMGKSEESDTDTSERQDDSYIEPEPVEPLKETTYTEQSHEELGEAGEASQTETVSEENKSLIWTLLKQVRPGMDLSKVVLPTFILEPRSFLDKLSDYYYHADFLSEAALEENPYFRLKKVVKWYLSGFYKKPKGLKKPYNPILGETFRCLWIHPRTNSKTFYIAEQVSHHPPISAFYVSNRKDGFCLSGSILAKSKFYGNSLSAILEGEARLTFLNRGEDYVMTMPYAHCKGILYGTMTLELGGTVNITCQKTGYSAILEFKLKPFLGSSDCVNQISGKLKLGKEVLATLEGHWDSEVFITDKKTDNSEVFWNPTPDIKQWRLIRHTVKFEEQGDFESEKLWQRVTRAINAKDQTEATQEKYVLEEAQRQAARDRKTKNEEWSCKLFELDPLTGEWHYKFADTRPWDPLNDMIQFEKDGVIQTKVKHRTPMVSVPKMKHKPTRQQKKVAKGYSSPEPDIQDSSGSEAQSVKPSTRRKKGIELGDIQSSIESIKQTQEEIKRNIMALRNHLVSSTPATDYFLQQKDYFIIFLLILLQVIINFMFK
# Sequence of UniProt Q9Y2I1 (Q9Y2I1 whole entry, looked up): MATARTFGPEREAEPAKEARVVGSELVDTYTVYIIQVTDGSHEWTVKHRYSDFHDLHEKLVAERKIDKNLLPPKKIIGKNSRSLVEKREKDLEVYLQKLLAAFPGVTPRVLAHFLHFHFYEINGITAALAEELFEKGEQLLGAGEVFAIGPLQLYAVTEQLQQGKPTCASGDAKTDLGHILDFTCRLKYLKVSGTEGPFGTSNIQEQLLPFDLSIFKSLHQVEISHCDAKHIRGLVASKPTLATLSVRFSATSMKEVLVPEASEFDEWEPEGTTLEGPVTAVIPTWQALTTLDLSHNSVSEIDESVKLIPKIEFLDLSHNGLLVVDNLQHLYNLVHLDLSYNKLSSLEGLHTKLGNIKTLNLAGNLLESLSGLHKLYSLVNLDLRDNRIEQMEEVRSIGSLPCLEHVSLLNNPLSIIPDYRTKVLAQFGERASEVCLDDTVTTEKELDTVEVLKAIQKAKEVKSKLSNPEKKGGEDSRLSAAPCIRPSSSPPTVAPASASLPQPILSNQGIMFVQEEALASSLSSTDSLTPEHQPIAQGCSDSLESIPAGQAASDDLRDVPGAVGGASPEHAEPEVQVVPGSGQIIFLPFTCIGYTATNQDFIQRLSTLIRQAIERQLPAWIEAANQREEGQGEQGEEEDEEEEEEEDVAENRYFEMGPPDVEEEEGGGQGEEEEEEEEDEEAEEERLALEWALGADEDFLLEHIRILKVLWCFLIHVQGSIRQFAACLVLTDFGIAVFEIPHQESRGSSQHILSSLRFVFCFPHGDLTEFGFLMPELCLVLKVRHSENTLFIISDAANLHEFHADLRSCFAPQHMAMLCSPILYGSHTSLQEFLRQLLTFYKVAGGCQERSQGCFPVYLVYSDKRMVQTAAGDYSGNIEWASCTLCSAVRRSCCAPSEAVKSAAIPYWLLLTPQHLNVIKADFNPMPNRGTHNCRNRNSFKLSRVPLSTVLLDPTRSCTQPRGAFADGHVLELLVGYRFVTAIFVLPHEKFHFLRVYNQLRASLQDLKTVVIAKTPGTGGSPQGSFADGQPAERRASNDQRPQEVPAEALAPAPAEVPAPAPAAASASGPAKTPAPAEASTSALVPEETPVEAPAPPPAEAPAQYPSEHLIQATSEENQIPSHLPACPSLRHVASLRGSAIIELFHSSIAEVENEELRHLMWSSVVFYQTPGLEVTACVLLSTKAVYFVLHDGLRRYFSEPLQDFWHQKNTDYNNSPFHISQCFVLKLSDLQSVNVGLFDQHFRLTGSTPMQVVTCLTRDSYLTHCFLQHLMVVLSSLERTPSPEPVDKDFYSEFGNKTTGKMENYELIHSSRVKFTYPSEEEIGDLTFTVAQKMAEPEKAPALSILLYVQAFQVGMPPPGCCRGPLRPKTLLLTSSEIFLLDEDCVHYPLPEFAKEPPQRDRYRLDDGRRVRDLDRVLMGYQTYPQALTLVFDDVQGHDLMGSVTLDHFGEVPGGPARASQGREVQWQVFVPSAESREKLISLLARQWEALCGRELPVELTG
# Sequence of UniProt O14524 (O14524 whole entry, looked up): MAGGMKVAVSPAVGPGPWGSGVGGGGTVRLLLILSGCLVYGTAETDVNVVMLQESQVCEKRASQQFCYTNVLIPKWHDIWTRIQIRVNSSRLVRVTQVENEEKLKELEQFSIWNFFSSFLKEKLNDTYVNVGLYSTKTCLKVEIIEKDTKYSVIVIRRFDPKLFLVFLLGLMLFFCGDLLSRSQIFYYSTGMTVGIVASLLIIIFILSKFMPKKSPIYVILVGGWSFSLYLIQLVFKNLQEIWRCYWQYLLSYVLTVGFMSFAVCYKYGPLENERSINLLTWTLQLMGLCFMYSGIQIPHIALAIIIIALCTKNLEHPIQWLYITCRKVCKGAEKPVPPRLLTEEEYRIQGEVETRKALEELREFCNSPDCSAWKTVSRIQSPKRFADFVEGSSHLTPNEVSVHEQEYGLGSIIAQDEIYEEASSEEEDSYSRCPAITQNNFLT
# Sequence of UniProt Q13423 (Q13423 whole entry, looked up): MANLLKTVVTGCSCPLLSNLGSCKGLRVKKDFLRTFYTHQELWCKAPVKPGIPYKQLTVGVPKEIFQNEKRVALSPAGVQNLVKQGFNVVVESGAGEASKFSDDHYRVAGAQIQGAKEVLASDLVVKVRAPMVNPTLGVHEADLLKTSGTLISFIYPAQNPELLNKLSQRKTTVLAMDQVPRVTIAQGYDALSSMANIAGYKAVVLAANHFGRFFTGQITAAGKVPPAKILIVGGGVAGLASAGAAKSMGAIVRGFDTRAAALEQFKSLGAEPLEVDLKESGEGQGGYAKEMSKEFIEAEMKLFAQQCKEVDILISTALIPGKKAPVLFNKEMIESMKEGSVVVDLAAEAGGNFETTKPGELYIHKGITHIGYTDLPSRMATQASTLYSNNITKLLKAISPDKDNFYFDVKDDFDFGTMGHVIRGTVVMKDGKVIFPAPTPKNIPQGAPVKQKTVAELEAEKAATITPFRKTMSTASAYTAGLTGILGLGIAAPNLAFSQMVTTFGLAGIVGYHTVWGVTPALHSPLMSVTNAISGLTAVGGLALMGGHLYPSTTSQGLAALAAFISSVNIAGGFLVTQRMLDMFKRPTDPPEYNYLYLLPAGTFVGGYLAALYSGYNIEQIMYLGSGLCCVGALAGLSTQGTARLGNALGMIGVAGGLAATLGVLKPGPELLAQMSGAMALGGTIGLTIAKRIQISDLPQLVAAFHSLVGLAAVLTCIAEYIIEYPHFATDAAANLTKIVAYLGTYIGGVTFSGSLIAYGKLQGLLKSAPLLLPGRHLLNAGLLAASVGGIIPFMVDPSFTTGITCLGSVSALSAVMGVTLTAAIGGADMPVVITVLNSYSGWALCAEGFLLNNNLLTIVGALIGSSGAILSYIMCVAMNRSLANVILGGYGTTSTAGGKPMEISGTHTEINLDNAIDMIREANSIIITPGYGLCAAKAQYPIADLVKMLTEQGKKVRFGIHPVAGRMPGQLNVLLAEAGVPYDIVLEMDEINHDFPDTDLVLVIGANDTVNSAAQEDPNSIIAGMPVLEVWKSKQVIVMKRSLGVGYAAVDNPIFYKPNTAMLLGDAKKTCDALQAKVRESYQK
# Sequence of UniProt Q9BRA0 (Q9BRA0 whole entry, looked up): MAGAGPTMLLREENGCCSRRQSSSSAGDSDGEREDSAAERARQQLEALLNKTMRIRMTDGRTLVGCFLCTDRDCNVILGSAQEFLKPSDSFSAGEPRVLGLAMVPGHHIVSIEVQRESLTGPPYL
# Sequence of UniProt O43809 (O43809 whole entry, looked up): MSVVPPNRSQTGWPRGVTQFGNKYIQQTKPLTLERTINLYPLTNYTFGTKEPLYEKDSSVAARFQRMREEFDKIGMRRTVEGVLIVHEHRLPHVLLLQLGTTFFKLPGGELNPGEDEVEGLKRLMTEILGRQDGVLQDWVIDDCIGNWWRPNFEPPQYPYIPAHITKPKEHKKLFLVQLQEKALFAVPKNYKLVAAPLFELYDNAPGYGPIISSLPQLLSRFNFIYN
# Sequence of UniProt Q96DE0 (Q96DE0 whole entry, looked up): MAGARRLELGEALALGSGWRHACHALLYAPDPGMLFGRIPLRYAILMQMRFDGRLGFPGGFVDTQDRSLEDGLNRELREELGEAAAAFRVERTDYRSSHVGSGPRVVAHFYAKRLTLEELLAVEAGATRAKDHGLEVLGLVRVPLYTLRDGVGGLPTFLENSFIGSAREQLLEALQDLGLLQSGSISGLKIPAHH
Target,log2 fold change (bafetinib),log2 fold change [1],log2 fold change (nilotinib),log2 fold change [2],log2 fold change (dasatinib),log2 fold change [3],log2 fold change [4],log2 fold change [5],log2 fold change (tipifarnib),log2 fold change (mubritinib),log2 fold change [6],log2 fold change [7],log2 fold change [8],log2 fold change [9],log2 fold change (entinostat),log2 fold change (vorinostat),log2 fold change (citarinostat),log2 fold change (silmitasertib),log2 fold change [10],log2 fold change [11]
NAA38 isoform 2 (UniProt Q9BRA0),0,-0.019,-0.128,0.052,-0.051,-0.066,0.028,-0.047,-0.039,-0.03,-0.064,-0.029,-0.105,0.026,-0.009,-0.041,-0.152,0.017,0.038,-0.264
OSBPL8 (UniProt Q9BZF1),0.182,0.049,0.295,-0.086,0.066,-0.047,-0.225,-0.093,-0.117,0.108,-0.06,-0.03,0.063,0.042,0.012,0.049,0.005,0,0.079,-0.129
MRPS17 (UniProt Q9Y2R5),0.264,-0.01,-0.314,0.067,-0.122,-0.012,-0.052,0.035,-0.088,0.179,-0.035,0.091,-0.138,-0.018,-0.027,0.191,0.05,-0.051,-0.047,0.02
"NA, A0A096LPI6",-0.076,-0.043,0,-0.007,-0.005,-0.04,-0.003,-0.028,-0.038,0.024,0.03,0.04,-0.012,0.016,-0.006,-0.02,0.022,0.024,-0.043,-0.015
NEMP1 (UniProt O14524),-0.147,0.065,-0.186,0.004,-0.009,0.003,-0.007,-0.025,0,0.036,-0.007,-0.204,-0.078,-0.181,0.028,0.078,0.026,-0.019,-0.029,-0.113
NEDD4L (UniProt Q96PU5),-0.037,-0.062,0.015,-0.134,-0.103,0.031,-0.097,-0.078,-0.022,0.01,-0.045,-0.062,-0.06,-0.074,0.075,0.062,-0.001,0.114,-0.006,-0.034
OTUD4 (UniProt Q01804),0.069,-0.016,0.037,-0.039,0.046,-0.077,-0.082,-0.09,0.064,-0.024,0.006,0.026,0.071,0.001,-0.051,0.016,-0.016,0.02,0.033,-0.061
NACC1 (UniProt Q96RE7),-0.03,-0.039,-0.165,-0.109,-0.198,-0.12,-0.041,0.034,-0.084,-0.03,0.099,-0.082,-0.173,-0.075,0.062,0.148,0.235,-0.027,-0.257,-0.057
NCAPH (UniProt Q15003),0.015,0.022,-0.055,-0.049,-0.121,0.041,-0.057,0.019,-0.102,0.019,-0.086,-0.036,-0.092,-0.043,0.038,0.029,0.029,0.098,0,-0.009
NBN (UniProt O60934),-0.021,0.031,0.018,-0.198,-0.171,0.048,0.031,0.064,-0.016,0.131,-0.021,-0.037,-0.078,-0.067,0.127,0.091,0.009,-0.055,-0.104,0
NUDT21 (UniProt O43809),0.074,-0.071,0.033,-0.798 (active),0.031,0.051,0.029,-0.039,-0.007,-0.008,-0.042,-0.002,0.049,-0.007,0.037,-0.078,0.029,-0.124,0.062,-0.131
NISCH (UniProt Q9Y2I1),-0.053,0.053,-0.138,-0.158,-0.233,-0.324,-0.002,-0.02,-0.03,-0.009,-0.052,-0.293,-0.354,-0.168,0.101,0.09,0.023,0.065,0.081,-0.147
NNT (UniProt Q13423),-0.02,0.056,-0.005,-0.006,-0.02,-0.018,0.071,0.037,-0.034,0.021,-0.007,-0.037,-0.062,-0.029,0.006,0.025,0.018,-0.027,-0.041,0.024
NUDT16 (UniProt Q96DE0),-0.044,-0.035,0,0.015,0.058,-0.049,0.107,0.019,-0.02,0.049,0.02,0.08,-0.01,0.205 (active),0,-0.069,0.018,0.016,-0.106,0.034
MINK1 (UniProt Q8N4C8),-0.031,-0.04,-0.025,-0.062,-0.222 (active),-0.09,0.02,-0.042,0.018,0.014,0.006,-0.032,-0.097,0.005,0.045,0.057,0.077,-0.041,0.015,-0.119
NCAPD2 (UniProt Q15021),0.03,0.045,-0.078,-0.071,-0.159,0.08,-0.035,0.018,-0.148,0.033,-0.109,-0.075,-0.149,-0.045,0.084,0.058,0.078,0.135,0.014,-0.002
